Measured values from ChEMBL document CHEMBL4513216, “Probing the Open Global Health Chemical Diversity Library for Multistage-Active Starting Points for Next-Generation Antimalarials” (ACS Infect Dis, 2020).
The whole screen tested about 69,000 compounds, of which about 8,600 (12%) showed an effect of 50% or more. The list comes from a sample in which strong results are over-represented; it also holds similar structures and randomly drawn compounds.

Tested on: Plasmodium berghei
Assay: Screen against P. berghei liver stage (PbLuc), transformed with Luciferase, at 10uM
Format: functional, HepG2
Settings: tested at 10 uM

| SMILES | INHIBITION [%] |
| --- | --- |
| COc1ccc(Nc2nc(N)c(C(C)=O)s2)cc1OC | 27.5 |
| CC(=O)N1Cc2nc(C(=O)NCCc3cccnc3)oc2C1 | 70.7 |
| CN(C)Cc1cnc2n1CCN(C(=O)Cc1ccsc1)CC2 | 11.3 |
| CCc1nc(CN2CCCN(c3cnc4ccccc4n3)CC2)no1 | 40.5 |
| CCc1ccc(CN2CCOC(Cc3cccc(F)c3)C2)nc1 (stereo not given) | 22 |
| c1nc(CCC2CCCN2)cc(N2CCCOCC2)n1 (stereo not given) | 48.9 |
| N#Cc1ccsc1N1CCC(Sc2ncc[nH]2)C1=O (stereo not given) | 27.6 |
| CC(NC(=O)N1CCN(c2ccccc2O)CC1)c1nncn1C (stereo not given) | -1.14 |
| O=C(CSc1ncccn1)N1C[C@@H]2CC[C@H]1CN(Cc1ccncc1)C2 | 21.6 |
| COCc1cn(CC2CCN(Cc3nc(C)c[nH]3)CC2)nn1 | -7.85 |
| CCCc1nc(C)cc(NCCc2nnc(N)s2)n1 | -16.9 |
| Cn1ncc(NC(=O)c2noc3c2CCCC3)c1C(N)=O | 2.6 |
| Cc1noc(C)c1CN(C)Cn1nccc1-c1cccnc1 | 36.2 |
| O=C(COCc1ccccc1Cl)N1CCN(c2ncccn2)CC1 | -133 |
| CCn1ncc2c1C(COCC1CC1)CN(c1ccncn1)C2 (stereo not given) | -15.1 |
| NCCc1cn(Cc2ccccn2)c2ccccc12 | -18.2 |
| Cc1nc(NS(=O)(=O)c2cc(C)c(Br)cc2C)no1 | 49.4 |
| CCOc1ccc(NC(=O)N(C)Cc2cnn(C)c2)c(C)c1 | 11.9 |
| O=C(Cc1ccc(F)cc1)NCCNCC1CNc2ccnn2C1 (stereo not given) | 19.7 |
| O=c1[nH]c(COc2cccc(F)c2)nc2c1CCNC2 | 15.8 |
| Cc1cnc(N2CC[C@H]3[C@@H]2CCC(=O)N3c2cccnc2)nc1 | 37.1 |
| Cc1[nH]c2c(C)ccc(C)c2c1CC(=O)NCC(O)c1cccnc1 (stereo not given) | 76.5 |
| O=C(c1ccco1)N1CCc2c(COCC3CC3)cncc2C1 | -3.88 |
| COc1cccc(C(=O)N2CCCC(C(=O)CCc3ccccc3)C2)c1 (stereo not given) | 65 |

| SMILES | INHIBITION [%] |
| --- | --- |
| Cn1cnnc1S(=O)(=O)Cc1cc(Cl)c2c(c1)OCCO2 | 63.8 |
| Cc1nn(CCO)cc1CN1CCC(C(C)N2CCCC2)CC1 (stereo not given) | 32.5 |
| CC(C)N(Cc1ccccc1)Cc1nnsc1Cl | -37.8 |
| COc1ccc(C2CCCN2c2cnccn2)c(OC)c1 (stereo not given) | 31.6 |
| CC(C)NC(=O)c1cc2c(nc1N(C)C)CCN(S(=O)(=O)C1CC1)CC2 | -37.9 |
| CCn1ncc2c1C(COC)N(C(=O)c1cccs1)CC2 (stereo not given) | 51.2 |
| CCc1cnc(N2CCC3(CC2)CN(c2cccnc2)C(=O)CO3)nc1 | 47.2 |
| O=C1Nc2ccccc2CNC12CCN(CC1CCNC1)CC2 (stereo not given) | 29.2 |
| CCC(C)Oc1ccc(CNCCNC(C)=O)cc1Cl (stereo not given) | 60.2 |
| CC(C)(C)CN1Cc2cc3c(cc2NCCC1=O)OCO3 | 52.5 |
| COCCNS(=O)(=O)c1c(C)sc2ccccc12 | -35 |
| CN1CCCC1CNC(=O)CCOc1ccc(Cl)cc1 (stereo not given) | -11.98 |
| CN(Cc1cnn(C)c1)C(=O)NC1CCN(c2ncccn2)CC1 | 3.04 |
| CN(CCN1CCOCC1)C(=O)CCCc1ccccc1 | -57.6 |
| CCOC(C)c1noc(CN2CCNCC2)n1 (stereo not given) | 31.2 |
| CN(C)C(=O)CCNC(=O)Nc1cccc(Cl)c1-n1cccn1 | -10.3 |
| COCCN1CC[C@H](O)[C@@H]1Cc1ccccc1 | 0.79 |
| Cc1cc(NCC2(O)CCOCC2)c2ccccc2n1 | 26 |
| O=C(N1CCCC1)N1CCC2(CC1)COCCN(Cc1cccnc1)C2 | 41.6 |
| COCc1noc(-c2ccc(N(C)Cc3ccc(C)o3)nc2)n1 | -26.7 |
| CC(C)C(NC(=O)C1CC1)c1cc(O)nc(-c2cccnc2)n1 (stereo not given) | 3.4 |
| OC1CCN(c2ccc(CNc3nc4ccccc4s3)cc2F)CC1 | 59.4 |
| Cn1nccc1-c1ccc2nc(C3CCNCC3)nn2c1 | -3.33 |
| Cc1c(C(N)=O)sc2nc(C(F)(F)F)ccc12 | 54.5 |

| SMILES | INHIBITION [%] |
| --- | --- |
| O=C1NC2(Cc3ccccc31)CN(CC1CCNCC1)C2 | 26.7 |
| Cc1nc(CN2CCCC(c3nc(C)n4c(C)c(C)sc34)C2)co1 (stereo not given) | 19.6 |
| Cc1nn(C)c(C)c1CN1CCN(CC2(O)CCCN(C)C2)CC1 (stereo not given) | 20.9 |
| COc1cc(C)c(S(=O)(=O)CC(=O)N(C)C(C)C)cc1OC | 11.5 |
| Cn1nccc1C(=O)Nc1cc(C(F)(F)F)c[nH]c1=O | 17.68 |
| c1ccc(OCC2CC2)c(CNC2CCc3ncnn3C2)c1 (stereo not given) | 8.383 |
| CCc1c(C)nc2ccccc2c1N1CCC(NC(C)=O)CC1 | 37.2 |
| Cc1sc(C(=O)NC(C)C)cc1S(=O)(=O)N(C)C | -16.8 |
| CC(C)n1cnnc1C1CCCN(C(=O)COCc2ccccc2)C1 (stereo not given) | 2.3 |
| CC(=O)N1CCCC1c1nnn2cc(-c3ccncc3)ccc12 (stereo not given) | 61.9 |
| Cc1cnn(CC2CCCN2Cc2coc(-c3cccc(F)c3)n2)c1 (stereo not given) | 80.8 |
| Cc1cnn(C2CN(CC(=O)NCCCc3ccccc3)C2)c1 | 56.6 |
| Cc1cnc(N)nc1N1CCN(CCCO)CC1 | 42.1 |
| Cn1cc(-c2nc(CN3CCN(c4nccs4)CC3)cs2)cn1 | 42.7 |
| CC(c1nnc(-c2ccccc2)o1)N1CCC(Nc2ccccc2)CC1 (stereo not given) | 31.5 |
| O=C(N1CCCC(n2cncn2)C1)C1(c2ccccc2F)CCCC1 (stereo not given) | 22.3 |
| CC(C)c1cc(O)nc(C2CCCN2C(=O)C2CC2)n1 (stereo not given) | -9.32 |
| Cn1cc(C2CCCN2C(=O)c2cnc(-c3ccccn3)s2)cn1 (stereo not given) | -59.7 |
| CN(C)C(=O)CN1CCN(C(=O)c2cnn(-c3ccccc3Cl)c2)CC1 | -2.33 |
| COCc1nc(Cn2c(C)cc(C(F)(F)F)cc2=O)no1 | 32.1 |
| Cc1ccc(C)c(C(=O)CN2C(=O)c3ccccc3CS2(=O)=O)c1 | 56.8 |
| Cc1ccc(N2C[C@@H]3CCCO[C@@H]3[C@H](N3CCCC3)C2)nn1 | 20.1 |
